Myeloid diff 2 = myeloid differentiation induction; AID 624256; ER-HoxA9 myeloid progenitors, lysozyme-GFP differentiation, flow cytometry; hit rate 1% among 360,000; calls only at 10 µM;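 active = normalized GFP-positive differentiation at or above the plate's own cutoff, the solvent-only control mean plus 3 SD; inconclusive = no clear call, values can overlap the other calls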;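 note: cells exposed to compound for four days before flow analysis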
Granule exo inh = blocks lytic granule exocytosis. TALL-104 LAMP-1 surface exposure, flow cytometry; cells stimulated with thapsigargin and PMA. inhibition, % at 10 µM. hit rate 0.66% among 360,000. AID 651702;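 active = inhibition above about 55%, limit read from the data; inconclusive = no clear call, values can overlap the other calls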
NPR2 activator = GC-B (human) receptor activation | P20594 | HEK293-GC-B cells, CNP EC30, cGMP TR-FRET; 0% at EC30 CNP, 100% saturating CNP | AID 1920062 | activation, % at 10 µM | hit rate 0.11% among 370,000;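 active = activation at 10 µM reaching about 35% in either raw or pattern-adjusted values, limit read from the data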
GC-A act = GC-A (human) enzyme activation; P16066; HEK293 GC-A cells, cGMP TR-FRET, EC30 ANP; 0% at EC30 ANP, 100% saturating ANP; activation, % at 10 µM; hit rate 0.14% among 370,000; in the data active = activation above about 40%
Target sequence (P16066 whole entry, looked up): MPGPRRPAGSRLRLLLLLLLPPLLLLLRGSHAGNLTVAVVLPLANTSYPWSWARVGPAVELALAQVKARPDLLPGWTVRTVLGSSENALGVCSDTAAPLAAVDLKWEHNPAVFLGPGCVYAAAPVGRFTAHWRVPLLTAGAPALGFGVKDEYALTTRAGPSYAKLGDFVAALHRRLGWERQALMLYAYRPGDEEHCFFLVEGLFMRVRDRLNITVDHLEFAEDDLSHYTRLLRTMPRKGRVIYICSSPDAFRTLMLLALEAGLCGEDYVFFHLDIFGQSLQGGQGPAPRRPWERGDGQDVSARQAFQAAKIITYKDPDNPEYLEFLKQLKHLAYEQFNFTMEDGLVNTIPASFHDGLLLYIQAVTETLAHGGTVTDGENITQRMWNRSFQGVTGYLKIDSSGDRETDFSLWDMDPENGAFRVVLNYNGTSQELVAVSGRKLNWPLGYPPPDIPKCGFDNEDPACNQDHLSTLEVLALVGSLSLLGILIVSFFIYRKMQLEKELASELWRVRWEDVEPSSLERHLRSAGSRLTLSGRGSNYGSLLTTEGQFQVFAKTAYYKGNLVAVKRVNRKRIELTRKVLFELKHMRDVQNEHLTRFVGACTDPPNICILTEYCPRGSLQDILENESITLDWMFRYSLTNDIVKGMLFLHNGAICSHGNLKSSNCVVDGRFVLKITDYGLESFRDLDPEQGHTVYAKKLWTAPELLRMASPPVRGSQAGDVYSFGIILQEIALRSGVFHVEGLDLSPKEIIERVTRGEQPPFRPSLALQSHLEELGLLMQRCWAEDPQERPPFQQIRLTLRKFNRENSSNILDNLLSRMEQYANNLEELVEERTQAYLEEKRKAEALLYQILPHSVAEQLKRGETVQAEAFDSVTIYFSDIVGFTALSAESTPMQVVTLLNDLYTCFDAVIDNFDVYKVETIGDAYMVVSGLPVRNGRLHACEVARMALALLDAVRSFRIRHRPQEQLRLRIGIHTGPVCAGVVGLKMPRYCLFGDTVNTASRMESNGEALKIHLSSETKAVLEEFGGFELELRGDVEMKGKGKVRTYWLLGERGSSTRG
An asterisk follows results filed as active; i = inactive; ? = inconclusive; . = no result given; + = active, no number. The list is not random: actives were taken first. Their share in the collection is about 1.8%.

SMILES | Myeloid diff 2 | Granule exo inh | NPR2 activator | GC-A act
O=C(O)Cc1sc(NCCc2ccccc2)nc1-c1ccc(F)cc1 | + | 10.5 | -0.9 | 5.5
O=C(Cn1cccc1C(=O)c1ccccc1)NCc1ccccc1 | i | -3.0 | -5.5 | -2.8
N=C1C(c2nc3ccccc3s2)=C(O)CN1C1CCCCC1 | i | -5.2 | -6.0 | 54.0*
CC(C)=C[C@H]1C[C@H](C)[C@H]2CC[C@H](C)c3c(O)c(O[C@H]4OC[C@H](O)[C@@H](O)[C@@H]4O)c(C)c1c32 | ? | -6.0 | -8.5 | 0.6
CCCCCCc1cc2cc(-c3nnc(-c4ccccc4O)o3)c(=O)oc2cc1O | + | 8.6 | 10.4 | 9.6
O=C1C(=C(O)c2ccccc2)C(=O)c2ccccc21 | + | -2.6 | 5.9 | 3.6
CC1(C)N=C(N)N=C(N)N1c1ccc(OCC(=O)N2CCOCC2)c(Cl)c1 | + | -1.0 | 0.3 | 7.2
COC(=O)c1sc2ccccc2c1-n1cccc1C(=O)C(=O)Nc1ccc(OC)cc1 | i | -15.9 | -9.0 | -9.3
COc1cccc(NC(=O)CN(C)C(=O)CCNC(=O)c2ccccc2OC)c1 | + | 3.5 | 2.4 | -2.3
N#Cc1ccc(C(C(=O)NC2CCCCC2)n2c(=O)c(-c3cc4ccccc4[nH]3)nc3ccccc32)cc1 (centres undefined) | + | 3.2 | 1.0 | 3.7
COc1ccccc1/C=C1\SC(=S)N(CCC(=O)NCCc2ccc(O)cc2)C1=O | ? | 88.4* | -0.9 | -7.3
CCOC(=O)c1c(C)[nH]c(C)c1C(=O)COC(=O)/C=C/c1cccc(Cl)c1 | i | -1.7 | -1.6 | -10.3
CCCCCCN1C=C/C(=C\C=C(C#N)C#N)c2ccccc21 | + | 0.0 | -16.5 | -12.7
O=C(/C=C/c1cccc([N+](=O)[O-])c1)c1ccc([N+](=O)[O-])o1 | + | -1.6 | 24.3 | 25.6
O=C(Oc1ccccc1/C=C\C(=O)c1cc2ccccc2o1)c1ccccc1 | i | 61.1* | -2.6 | -4.9
COc1ccc(-n2ncc3c2CC(C)(C)CC3NC(=O)CCCN2CCCC2=O)cc1 (centres undefined) | i | -0.1 | -1.9 | 2.0
CCN1/C(=C/C(C)=C/c2sc3ccccc3[n+]2CC)Sc2ccccc21 | ? | 82.2* | 17.8 | 9.1
S=C1NC2=C(CCCC2)C2(CCCCC2)N1 | i | 5.8 | 2.8 | 4.4
COC(=O)c1ccccc1NC(=O)Nc1cc(C)ccn1 | i | 1.8 | 1.8 | 3.4
O=C(Nc1cc(Cl)ccc1O)c1cc(-c2ccco2)on1 | ? | -2.4 | -4.8 | 4.5
CC(C)CNC(=O)COC(=O)c1ccccc1SCC(=O)NCC(C)C | i | -2.1 | 4.5 | 2.5
CC[n+]1c(/C=C2/C=C(C)CC(C)(C)C2)sc2ccc(OC)cc21 | + | 25.5 | -5.9 | -7.5
Cc1oc2cc(Br)c(O)c(Br)c2c1-c1ccccc1 | i | -16.5 | . | .
CC(C)(C)NC(=O)C1c2ccccc2OCC(=O)N1Cc1ccccn1 (centres undefined) | i | 5.9 | -5.8 | -3.2
Cc1cccc(N(C)C(=O)c2cc(S(=O)(=O)N3CCc4ccccc43)cn2C)c1 | + | -0.7 | -11.8 | -12.5
SMILES | Myeloid diff 2 | Granule exo inh | NPR2 activator | GC-A act
O=C(NCc1ccccc1F)C1C2C=CC3(CN(Cc4ccccc4)C(=O)C13)O2 (centres undefined) | . | . | 16.0 | 3.6
CC1(Oc2ccccc2)CCN(Cc2ccc(-c3ccccn3)cc2)C1 (centres undefined) | i | -4.9 | -2.0 | -2.8
CCCNc1c(F)c(F)c2c(C)c3ccccc3nc2c1F | + | 36.2 | 2.9 | -2.1
COC(=O)C1=CNC=C(C(=O)OC)C1c1ccc(Cl)cc1 | + | -2.5 | -11.0 | -28.4
CCOC(=O)c1sc2ncn(/N=C/c3ccc(O)c(OC)c3)c(=O)c2c1C | i | 105.0* | -1.6 | 2.7
Cc1ccc(C(O)c2ncc(-c3ccc4ccccc4c3)[nH]2)cc1F (centres undefined) | i | -9.5 | -4.8 | -1.2
Cc1ccc(/C=N/NC(=O)c2cccc(NC(=O)c3ccccc3C)c2)o1 | + | 48.8 | 2.3 | 3.0
Cc1cccc(C)c1N1CCN(C(=O)c2ccc3c(c2)OCO3)CC1 | i | -1.9 | -0.8 | 2.9
CC(C)CCNc1nnnc2c1sc1nc(N3CCOCC3)c3c(c12)CC(C)(C)SC3 | i | 0.5 | 57.2* | 51.7*
Cc1ccc[n+](C(C)C(=O)c2ccc(Cl)cc2)c1 (centres undefined) | + | -9.3 | 0.2 | 2.2
O=C(Cn1nnc(-c2ccc(F)cc2)n1)OCC(=O)c1ccccc1 | i | -5.0 | -2.8 | 48.8*
O=C(Oc1c(Cl)cc(Cl)c2cccnc12)N1CCOCC1 | i | 0.8 | 0.9 | 8.0
CC(C)CSc1ncccc1-c1nc2ccccc2[nH]1 | . | . | -5.9 | 4.0
CCOC(=O)C1=C(O)c2ccccc2C(=O)/C1=C\c1ccc(C)cc1 | + | 96.8* | . | .
COc1cc(CNC2CCCCCCC2)ccc1OCC(N)=O | i | -8.1 | -0.3 | -5.2
COc1ccc(COc2cc(-c3cccc(OC)c3)nc3ccc(NC(C)=O)cc23)cc1 | i | 25.1 | 67.5* | 54.3*
O=C(CNC(=S)NC(=O)c1ccc(Br)o1)c1ccccc1 | + | -3.8 | -0.4 | 1.0
COc1ccccc1Cn1nnc2c(=O)[nH]c(C3CCN(C(=O)c4ccc(F)cc4)CC3)nc21 | i | -1.0 | 5.2 | -0.9
CCCC[C@H]1C2CC(OC(=O)Nc3cccc(Br)c3)C(C2)[C@H]2CCCCN21 (some centres undefined) | . | . | -8.5 | -8.8
CC(C)NC(=O)C1C(c2ccccc2)=Nc2ccccc2N1C(=O)c1cc(Cl)cc(Cl)c1 (centres undefined) | i | -10.7 | -11.6 | -8.3
COC(=O)[C@]12CCCCC=C1N(Cc1ccc(OC)cc1)C(=O)[C@@H]2CC(=O)NCc1cccc(C(F)(F)F)c1 | . | . | 3.0 | -0.4
O=C1OCCC1Sc1nnc(-c2ccc(Cl)cc2Cl)o1 (centres undefined) | i | 11.5 | 1.9 | 70.2*
CCN(CC)c1ncnc2c1cnn2Cc1ccc(C)cc1 | i | -8.7 | 38.0* | 26.8
O=C(COC(=O)CC1CC2CCC1C2)NCc1ccccc1 (centres undefined) | i | 3.0 | 3.7 | -1.4
CCNC(=S)Nc1ccc2c(c1)oc1ccccc12 | i | 59.4* | 1.5 | 2.4
SMILES | Myeloid diff 2 | Granule exo inh | NPR2 activator | GC-A act
CN(C)S(=O)(=O)NCC1CCCN(Cc2ccc(-c3ccccc3)cc2)C1 (centres undefined) | i | 44.5 | -6.4 | -4.3
O=C(Cc1cc(C(F)(F)F)cc(C(F)(F)F)c1)Nc1c(-c2ccccc2)[nH][nH]c1=O | i | 5.6 | -3.9 | -1.0
COc1ccccc1CNC(=O)c1sccc1C | i | -10.9 | 4.2 | -2.4
Cc1cc(C)c([N+](=O)[O-])cc1NCC(=O)N1CCN(c2ccccc2)CC1 | + | 2.0 | -4.6 | -4.7
FC(F)(F)c1ccc2nc(CNc3nc(N4CCOCC4)nc4c3ncn4-c3ccsc3)[nH]c2c1 | . | . | 3.6 | -2.4
O=S1(=O)c2ccccc2-c2c(nnn2Cc2ccccc2)CN1C1CC1 | . | . | -3.8 | 2.5

Bioassay records: PubChem, several laboratories
